From PubChem BioAssay
Shown are actives, neighbours in structure and some others; about 5.4% of the full set was active somewhere.
CtBP-E1A blk – qHTS Assay for Inhibitors of the CtBP/E1A Interaction; CtBP / adenovirus E1A interaction (AlphaScreen); AlphaScreen GST-E1A/His-CtBP binding, 1536-well; hits give low values; activity change, % (test concentration not listed); 340,000 compounds, 0.49% hits; in the data active means activity change below about -65%; inconclusive means mostly about -30% to -63%; further: on the % scale 0 is the no-effect control and ±100 the full control effect
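Steps: dispense buffer (Tris pH 8.0, NaCl 300 mM, TCEP 1 mM, BSA, Tween 20); add 5X protein mix (GST-E1A, His-CtBP, 125 nM each); pin 23 nL compound; 2 h at 37 °C, dark; add 5X beads (50 ug/mL); 1 h; read.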
Gal4-VP16 FLuc – VP16 counterscreen qHTS for inhibitors of ROR gamma transcriptional activity | Drosophila S2 Gal4-VP16 UAS-luciferase, luminescence, 20 h | Potency, µM (series often up to 53.6 µM), for the others: at the highest dose activity, negative = inhibition, most hits filed as inhibitors | 310,000 compounds, 3.5% hits;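 further: Gal4-VP16 expression switched on by copper sulfate through the metallothionein promoter; potency means the concentration at half of the fitted maximal effect; on the % scale 0 is the no-effect control and ±100 the full control effect; nearly all actives have a fitted effect of over 50% in size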
Six1-Eya2 inh – qHTS Assay for Inhibitors of the Six1/Eya2 Interaction; Homeobox protein SIX1 (Homo sapiens) + Protein phosphatase EYA2 (Homo sapiens), …; 360,000 compounds, 0.56% hits; activity change, % (concentration not given with the values); AlphaScreen GST-Six1/His-Eya2 binding, biochemical; hits give low values; in the data active means activity change below about -65%; inconclusive means mostly about -30% to -63%; further: on the % scale 0 is the no-effect control and ±100 the full control effect
Target sequence (O00167 whole entry, looked up): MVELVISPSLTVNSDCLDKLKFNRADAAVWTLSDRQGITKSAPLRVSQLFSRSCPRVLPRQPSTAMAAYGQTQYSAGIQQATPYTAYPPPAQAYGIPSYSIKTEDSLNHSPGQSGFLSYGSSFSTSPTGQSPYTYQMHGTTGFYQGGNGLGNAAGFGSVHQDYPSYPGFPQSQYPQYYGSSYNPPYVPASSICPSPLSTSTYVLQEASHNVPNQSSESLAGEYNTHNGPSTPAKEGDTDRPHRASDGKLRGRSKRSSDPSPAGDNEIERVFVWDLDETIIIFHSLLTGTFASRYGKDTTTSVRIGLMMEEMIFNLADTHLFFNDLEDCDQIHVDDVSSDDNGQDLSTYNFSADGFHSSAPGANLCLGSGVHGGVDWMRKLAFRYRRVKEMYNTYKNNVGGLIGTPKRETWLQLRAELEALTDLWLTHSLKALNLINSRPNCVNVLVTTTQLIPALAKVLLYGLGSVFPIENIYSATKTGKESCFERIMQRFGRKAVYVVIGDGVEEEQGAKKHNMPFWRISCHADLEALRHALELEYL
Target sequence (Q15475 whole entry, looked up): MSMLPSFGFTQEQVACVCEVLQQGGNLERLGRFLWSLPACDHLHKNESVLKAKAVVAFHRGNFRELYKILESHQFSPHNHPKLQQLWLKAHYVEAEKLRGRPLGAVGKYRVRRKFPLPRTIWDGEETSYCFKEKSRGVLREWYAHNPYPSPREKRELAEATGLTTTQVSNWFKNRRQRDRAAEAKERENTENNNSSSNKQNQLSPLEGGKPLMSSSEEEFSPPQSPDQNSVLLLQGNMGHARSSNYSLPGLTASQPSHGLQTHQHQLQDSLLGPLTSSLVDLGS
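AlphaScreen with GST-Six1 and His-Eya2 (5X mix: 250 nM and 500 nM), glutathione donor and nickel acceptor beads; buffer 50 mM Tris pH 8.0, 300 mM NaCl, 1 mM TCEP; 1 h at 37 C in the dark.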
RORgamma inh – qHTS for inhibitors of ROR gamma transcriptional activity; Nuclear receptor ROR-gamma (Mus musculus), P51450; Drosophila S2 Gal4-RORgamma UAS-luciferase reporter, 20 h; Potency, µM (top dose mostly 53.6 µM), inactives show at the top dose activity change, negative = inhibition, most hits filed as inhibitors; 310,000 compounds, 5.4% hits; further: potency means the concentration at half of the fitted maximal effect; on the % scale 0 is the no-effect control and ±100 the full control effect; nearly all actives have a fitted effect of over 60% in size
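A Gal4/UAS one-hybrid system in insect cells: metallothionein-promoter Gal4–ROR gamma fusion plus Photinus luciferase reporter. Copper sulfate 700 uM final, 20 hr ambient incubation, luminescent detection after 10 min with reagent.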
p53 reactivation – qHTS assay for re-activators of p53 using a Luc reporter; AID 504706, 2011; 320,000 compounds, 0.063% hits; H1299 p53-A138V BP100-luciferase reporter, luminescence, 24 h; Potency, µM (top dose mostly 92.2 µM), without a hit: top-dose activity change, positive = activation, actives largely listed as activators; further: potency means the concentration at half of the fitted maximal effect; % of control where 0% means no effect; nearly all actives have a fitted effect of over 45% in size
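p53-null H1299 cells stably carrying temperature-sensitive p53-A138V and a BP100-luciferase reporter were pinned with compounds (4-point, 1:5 series) and held 24 hrs at 37 deg C. Luminescence was read 10 min after detection reagent.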
An asterisk follows results filed as active; [ ] = dose if it differs, or a comment. Unless noted, the call rests on the fitted dose curve; in most records, active means well fitted curve in the direction sought with a large enough effect; inconclusive means small, poorly fitted or top-dose-only effect, or another doubt; inactive means no such curve, though single readings can be large; an effect the other way counts as inactive or inconclusive.

`CCOc1cc(S(=O)(=O)NCc2ccncc2)ccc1Cl` gave CtBP-E1A blk 0, Gal4-VP16 FLuc 1.1µM*, Six1-Eya2 inh 6, RORgamma inh 2µM* and p53 reactivation -4%.
O=C(Nc1nnc(C2CC2)o1)c1ccc(S(=O)(=O)N2CCCc3ccccc32)cc1 was read as CtBP-E1A blk -3, Gal4-VP16 FLuc 0.71µM*, Six1-Eya2 inh -6, RORgamma inh 0.32µM* and p53 reactivation inconclusive.
For O=C(/C=C/c1ccc(Br)cc1)NC(=S)N1CCOCC1 the results were CtBP-E1A blk -23, Gal4-VP16 FLuc 0.4µM*, Six1-Eya2 inh -10, RORgamma inh 0.71µM* and p53 reactivation 4%.
COc1cc(OC)c(C=CC(=O)c2ccccc2O)c(OC)c1 was read as CtBP-E1A blk 0 and Six1-Eya2 inh 0.
Screening COCCn1c(C)cc(C(=O)CSc2nc3ccccc3s2)c1C returned CtBP-E1A blk -2, Gal4-VP16 FLuc 5µM*, Six1-Eya2 inh -17 and RORgamma inh 14µM*.
`C/C(=N\NC(=O)c1ccccc1)c1cc2cc([N+](=O)[O-])ccc2oc1=O` gave CtBP-E1A blk 5, Gal4-VP16 FLuc 5µM*, Six1-Eya2 inh inconclusive, RORgamma inh 7.9µM* and p53 reactivation inconclusive.
Screening CCOC(=O)c1cnc(SSc2ncc(C(=O)OCC)c(N)n2)nc1N returned Gal4-VP16 FLuc 11µM*, Six1-Eya2 inh 15, RORgamma inh 10µM* and p53 reactivation 15%.
Screening CCc1ccc(-n2c(C)cc(/C=N/NC(=O)c3ccncc3)c2C)cc1 returned CtBP-E1A blk -12, Gal4-VP16 FLuc 20µM*, Six1-Eya2 inh -14, RORgamma inh 7.1µM* and p53 reactivation -5%.
For CCc1ccc2c(c1)NC(=O)C2(C)Cc1ccc(C(F)(F)F)nc1 (stereo unspecified) the results were CtBP-E1A blk -11 and Six1-Eya2 inh 7.
For Cc1cccc(OCCn2c(=S)[nH]c3ccccc32)c1 the results were CtBP-E1A blk -1, Gal4-VP16 FLuc 1.6µM*, Six1-Eya2 inh -11, RORgamma inh 1.3µM* and p53 reactivation inconclusive.
CC(=O)Nc1ccc(C(=O)NC2CCSc3ccccc32)cc1 (stereo unspecified) was read as CtBP-E1A blk -1, Gal4-VP16 FLuc 14%, Six1-Eya2 inh 3, RORgamma inh -12% and p53 reactivation -12%.
Cn1cnnc1Sc1ccc(/C=C/C(=O)c2ccc(O)cc2)cc1[N+](=O)[O-] was read as Gal4-VP16 FLuc inconclusive, Six1-Eya2 inh 11, RORgamma inh 10µM* and p53 reactivation -5%.
For C=CCC(C)(O)/C=C/c1ccccc1 (stereo unspecified) the results were Gal4-VP16 FLuc 8% and RORgamma inh 3%.
Screening O=C(N/N=C/C1C(c2ccccc2)C1(Cl)Cl)c1cccc(Cl)c1 (stereo unspecified) returned CtBP-E1A blk 23, Gal4-VP16 FLuc 4.5µM*, Six1-Eya2 inh 9, RORgamma inh 2.8µM* and p53 reactivation inconclusive.
Screening N#Cc1c(Nc2ccccc2)s[nH]c1=O returned CtBP-E1A blk 0, Gal4-VP16 FLuc 11µM*, Six1-Eya2 inh -5, RORgamma inh inconclusive and p53 reactivation 26%.
`O=C(Cc1ccc(NC(=O)C2CCN(C(=O)c3ccccc3)CC2)cc1)Nc1ccc(C(=O)N2CCOCC2)cc1` gave CtBP-E1A blk 3 and Six1-Eya2 inh 1.
COc1ccc(NCc2cccnc2)cc1 was read as CtBP-E1A blk -1, Gal4-VP16 FLuc -10%, Six1-Eya2 inh 0, RORgamma inh 1% and p53 reactivation 12%.
`Cc1cccc(NC(=S)NCc2ccncc2)c1C` gave CtBP-E1A blk -15, Gal4-VP16 FLuc 2%, Six1-Eya2 inh 2, RORgamma inh -14% and p53 reactivation -14%.
`CC1CC=CC2C1C(=O)N(Cc1ccccc1)C2c1ccc2ccccc2c1C=Cc1ccccc1` (stereo unspecified) gave Gal4-VP16 FLuc 11% and RORgamma inh 30%.
`COc1ccc(CC(=O)N2N=C(C)CC2(O)c2cccnc2)cc1` (stereo unspecified) gave CtBP-E1A blk 6, Gal4-VP16 FLuc -2%, Six1-Eya2 inh 3, RORgamma inh -45% and p53 reactivation -1%.
`C/C(CC(=O)Nc1ccc2c(c1)OCO2)=N\NC(=O)c1ccccc1N` gave CtBP-E1A blk 3, Gal4-VP16 FLuc -6%, Six1-Eya2 inh 1, RORgamma inh -34% and p53 reactivation 17%.
For C(=N\Nc1nc(Nc2ccccc2)nc(N2CCOCC2)n1)/c1c[nH]c2ccccc12 the results were CtBP-E1A blk -21, Gal4-VP16 FLuc -8%, Six1-Eya2 inh -9, RORgamma inh -29% and p53 reactivation -4%.
For CC1C2CC(C/C2=N/NC(=O)c2cccs2)C1(C)C (stereo unspecified) the results were CtBP-E1A blk -8, Gal4-VP16 FLuc 2µM*, Six1-Eya2 inh -2, RORgamma inh inconclusive and p53 reactivation inconclusive.
For O=C(CC(NCc1ccccn1)C(=O)O)Nc1ccccc1Cl (stereo unspecified) the results were CtBP-E1A blk -89*, Gal4-VP16 FLuc 1%, Six1-Eya2 inh -91*, RORgamma inh -19% and p53 reactivation 1%.
COc1cc(C(=O)N2CCCC(c3cc(C(=O)NCc4ccc(F)cc4)no3)C2)cc(OC)c1C (stereo unspecified) was read as CtBP-E1A blk -13 and Six1-Eya2 inh -19.
`O=C(c1ccc(-c2ccccc2)cc1)C1CCCN(Cc2ccncc2)C1` (stereo unspecified) gave CtBP-E1A blk -9, Gal4-VP16 FLuc 0%, Six1-Eya2 inh -3, RORgamma inh 11µM* and p53 reactivation 22%.
Screening Cc1ccc2nc(NC(=O)CNS(=O)(=O)c3ccc(Br)s3)sc2c1 returned CtBP-E1A blk 5, Gal4-VP16 FLuc -4%, Six1-Eya2 inh 1, RORgamma inh -30% and p53 reactivation inconclusive.
Screening CN(C)c1cccc(NC(=O)c2cccc3c(-c4ccc(F)c(F)c4)coc23)c1 returned CtBP-E1A blk -26 and Six1-Eya2 inh inconclusive.
CC(C)c1cc2c(c(O)c1O)[C@@]13CCCC(C)(C)C1CC2OC3=O (stereo partly specified) was read as CtBP-E1A blk -4, Gal4-VP16 FLuc inconclusive, Six1-Eya2 inh -7 and RORgamma inh 14µM*.
